This passage reports binding signal results from publication PMC11006913.

Assay [1] addresses HOXA7 (Homo sapiens, UniProt P31268 116-202). As to the kind of experiment: PBM; 200 nM protein, PBS. As to conditions: dsDNA, one strand shown.
In assay [2] the target is HOXA7 (Homo sapiens, UniProt P31268 116-202, W177C). As to the kind of experiment: PBM; 200 nM protein, PBS. Particulars: dsDNA, one strand shown.
Sequence of HOXA7 (Homo sapiens, UniProt P31268 116-202, W177C) (P31268 116-202 W177C): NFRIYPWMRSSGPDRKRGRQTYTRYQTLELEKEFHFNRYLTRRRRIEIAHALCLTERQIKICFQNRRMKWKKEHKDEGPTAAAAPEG

Sequence of HOXA7 (Homo sapiens, UniProt P31268 116-202) (P31268 116-202): as the sequence (P31268 116-202 W177C) above, with C62W counted along it

On to CGCAGGTC, for which the binding signal in assay [1] was 8.46 upbm affinity estimate (log intensity, higher = more binding, comparable within an allelic series); in assay [2] it was 8.44 upbm affinity estimate (log intensity, higher = more binding, comparable within an allelic series).

Regarding CGCTGAAG, the binding signal is 8.52 upbm affinity estimate (log intensity, higher = more binding, comparable within an allelic series) in assay [1] and 8.44 upbm affinity estimate (log intensity, higher = more binding, comparable within an allelic series) in assay [2].

On to GGGTACCC, for which the binding signal in assay [1] is 8.53 upbm affinity estimate (log intensity, higher = more binding, comparable within an allelic series); in assay [2], 8.44 upbm affinity estimate (log intensity, higher = more binding, comparable within an allelic series).

Take AGGCTGGA: the binding signal was 8.5 upbm affinity estimate (log intensity, higher = more binding, comparable within an allelic series) in assay [1] and 8.45 upbm affinity estimate (log intensity, higher = more binding, comparable within an allelic series) in assay [2].

For GTCAGGCA, the binding signal in assay [1] was 8.57 upbm affinity estimate (log intensity, higher = more binding, comparable within an allelic series); in assay [2] it was 8.43 upbm affinity estimate (log intensity, higher = more binding, comparable within an allelic series).

As to CCTTCCGC, the binding signal in assay [1] is 8.39 upbm affinity estimate (log intensity, higher = more binding, comparable within an allelic series); in assay [2], 8.37 upbm affinity estimate (log intensity, higher = more binding, comparable within an allelic series).

For CCGCTTCG, the binding signal in assay [1] was 8.43 upbm affinity estimate (log intensity, higher = more binding, comparable within an allelic series); in assay [2], 8.41 upbm affinity estimate (log intensity, higher = more binding, comparable within an allelic series).

In the case of AGACGGGA, the binding signal in assay [1] was 8.62 upbm affinity estimate (log intensity, higher = more binding, comparable within an allelic series); in assay [2], 8.51 upbm affinity estimate (log intensity, higher = more binding, comparable within an allelic series).

As for TACGTTAA, the binding signal in assay [1] was 9.58 upbm affinity estimate (log intensity, higher = more binding, comparable within an allelic series); in assay [2], 8.79 upbm affinity estimate (log intensity, higher = more binding, comparable within an allelic series).

Turning to ATATTGTA, the binding signal in assay [1] is 9.55 upbm affinity estimate (log intensity, higher = more binding, comparable within an allelic series); in assay [2], 8.9 upbm affinity estimate (log intensity, higher = more binding, comparable within an allelic series).

Consider ACCTAATC, for which the binding signal was 9.7 upbm affinity estimate (log intensity, higher = more binding, comparable within an allelic series) in assay [1] and 8.88 upbm affinity estimate (log intensity, higher = more binding, comparable within an allelic series) in assay [2].

Regarding ATTGATTG, the binding signal in assay [1] was 10.1 upbm affinity estimate (log intensity, higher = more binding, comparable within an allelic series); in assay [2], 8.75 upbm affinity estimate (log intensity, higher = more binding, comparable within an allelic series).

As to AAGACGAG, the binding signal in assay [1] was 8.4 upbm affinity estimate (log intensity, higher = more binding, comparable within an allelic series); in assay [2], 8.43 upbm affinity estimate (log intensity, higher = more binding, comparable within an allelic series).

Consider AGGCTCTC, for which the binding signal in assay [1] was 8.46 upbm affinity estimate (log intensity, higher = more binding, comparable within an allelic series); in assay [2], 8.32 upbm affinity estimate (log intensity, higher = more binding, comparable within an allelic series).

Take CCAGGTCG: the binding signal in assay [1] was 8.48 upbm affinity estimate (log intensity, higher = more binding, comparable within an allelic series); in assay [2], 8.45 upbm affinity estimate (log intensity, higher = more binding, comparable within an allelic series).

As to AGCTCGGA, the binding signal in assay [1] was 8.37 upbm affinity estimate (log intensity, higher = more binding, comparable within an allelic series); in assay [2], 8.35 upbm affinity estimate (log intensity, higher = more binding, comparable within an allelic series).

Take AGGTCAGA: the binding signal was 8.56 upbm affinity estimate (log intensity, higher = more binding, comparable within an allelic series) in assay [1] and 8.58 upbm affinity estimate (log intensity, higher = more binding, comparable within an allelic series) in assay [2].

For the sequence CGGGTGCC, the binding signal in assay [1] is 8.6 upbm affinity estimate (log intensity, higher = more binding, comparable within an allelic series); in assay [2], 8.41 upbm affinity estimate (log intensity, higher = more binding, comparable within an allelic series).

As for ACCTGCAC, the binding signal is 8.57 upbm affinity estimate (log intensity, higher = more binding, comparable within an allelic series) in assay [1] and 8.45 upbm affinity estimate (log intensity, higher = more binding, comparable within an allelic series) in assay [2].

As for AGCCGCTG, the binding signal was 8.52 upbm affinity estimate (log intensity, higher = more binding, comparable within an allelic series) in assay [1] and 8.43 upbm affinity estimate (log intensity, higher = more binding, comparable within an allelic series) in assay [2].

GAGCCAGC: the binding signal in assay [1] was 8.52 upbm affinity estimate (log intensity, higher = more binding, comparable within an allelic series); in assay [2], 8.41 upbm affinity estimate (log intensity, higher = more binding, comparable within an allelic series).

On to CCCCGTTA, for which the binding signal in assay [1] was 9.61 upbm affinity estimate (log intensity, higher = more binding, comparable within an allelic series); in assay [2] it was 8.75 upbm affinity estimate (log intensity, higher = more binding, comparable within an allelic series).

As to AGAAGGCG, the binding signal is 8.35 upbm affinity estimate (log intensity, higher = more binding, comparable within an allelic series) in assay [1] and 8.41 upbm affinity estimate (log intensity, higher = more binding, comparable within an allelic series) in assay [2].

As for CACGGAAG, the binding signal is 8.42 upbm affinity estimate (log intensity, higher = more binding, comparable within an allelic series) in assay [1] and 8.45 upbm affinity estimate (log intensity, higher = more binding, comparable within an allelic series) in assay [2].

In the case of CGTGCAAG, the binding signal is 8.47 upbm affinity estimate (log intensity, higher = more binding, comparable within an allelic series) in assay [1] and 8.43 upbm affinity estimate (log intensity, higher = more binding, comparable within an allelic series) in assay [2].

On to AATTGTAA, for which the binding signal in assay [1] was 9.73 upbm affinity estimate (log intensity, higher = more binding, comparable within an allelic series); in assay [2] it was 8.68 upbm affinity estimate (log intensity, higher = more binding, comparable within an allelic series).
